Experimental findings from paper PMC5540273 (PLoS ONE, 2017) are described below.

Each structure is given as a SMILES string.

Among the test systems are PAK1; PAK2; PAK3; PAK4; PAK6; PAK7; PDGFRA; PDGFRB; PDPK1; PFTAIRE2; PHKG1; PHKG2; PIK3C2B; PIK3C2G; PIK3CA; PIK3CB.
Holding throughout (settings): concentration: 1 μM, replicates: in singlicate; n = 1
In a further assay the test system is T1, PCTK1.
T1 construct: gene CDK16

The next assay deals with T2, PCTK2.
T2 construct: gene CDK17

The test system of a further assay is T3, PCTK3.
T3 construct: gene CDK18

The subject of a further assay is T4, PFTK1.
T4 construct: gene CDK14
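Further: KINOMEscan kinase panel screen.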

In the case of `CC(C)N1CCC(n2cnc(-c3ccc(F)cc3)c2-c2ccnc(N)n2)CC1` [SB-223132], the “%Inh” value worked out at 19% with PAK1; 23% in the assay with PAK2; 0% in the assay with PAK3; 26% in the assay with PAK4; 0% in the assay on PAK6; 0% in the assay with PAK7. The “%Inh” value in the assay on PCTK1 amounted to 0%; in the assay with PCTK2, 0%; in the assay with PCTK3 it was 7%; in the assay with PDGFRA, 0%; with PDGFRB, 0%; in the assay on PDPK1, 5%. The “%Inh” value in the assay with PFTAIRE2 is reported as 0%; with PFTK1, 2%; in the assay with PHKG1, 28%; with PHKG2, 0%; in the assay with PIK3C2B it was 0%; with PIK3C2G, 0%. Also, the “%Inh” value in the assay on PIK3CA and in the assay with PIK3CB was 0% each time.

As for `Cl.c1ccc(Cn2ccc3cc(Nc4ncnc5ccccc45)ccc32)cc1` [GW275568], the “%Inh” value is listed as 12% in the assay with PAK1; 13% in the assay on PAK2; 0% in the assay on PAK3; 9% in the assay on PAK4; 8% in the assay on PAK6; 35% with PAK7. Also, the “%Inh” value with PCTK1 turned out to be 0%; with PCTK2 it was 16%; with PCTK3, 18%; with PDGFRA, 2%; with PDGFRB it was 35%; in the assay with PDPK1, 22%. Also, the “%Inh” value with PFTAIRE2 came out at 28%; in the assay with PFTK1, 29%; in the assay on PHKG1, 0%; with PHKG2, 23%; with PIK3C2B, 31%; with PIK3C2G, 3%. In addition, the “%Inh” value in the assay with PIK3CA is on record as 14%; in the assay on PIK3CB, 0%.

Take `Oc1ccc2ncnc(Nc3ccc(OCc4ccccc4)cc3)c2c1` [GI262866]: the “%Inh” value is 22% in the assay with PAK1; 29% with PAK2; 87% in the assay on PAK3; 0% with PAK4; 0% with PAK6; 0% with PAK7. For the same compound, the “%Inh” value is 10% in the assay on PCTK1; 0% in the assay with PCTK2; 13% with PCTK3; 0% with PDGFRA; 21% in the assay with PDGFRB; 0% with PDPK1. The “%Inh” value in the assay on PFTAIRE2 is 13%; in the assay with PFTK1, 29%; in the assay with PHKG1 it was 0%; in the assay with PHKG2, 0%; in the assay on PIK3C2B, 0%; with PIK3C2G, 0%. Besides, the “%Inh” value with PIK3CA and in the assay on PIK3CB was 0% in each case.

As to `COc1ccc(-c2oc3ncnc(N)c3c2-c2ccc(OC)cc2)cc1` [SB-589132], the “%Inh” value with PAK1 was 0%; in the assay with PAK2, 16%; with PAK3 it was 14%; in the assay with PAK4, 0%; with PAK6, 0%; in the assay on PAK7 it was 0%. Moreover, the “%Inh” value in the assay with PCTK1 is 0%; in the assay on PCTK2, 0%; in the assay with PCTK3, 14%; in the assay with PDGFRA, 17%; with PDGFRB, 41%; with PDPK1, 0%. For the same compound, the “%Inh” value is recorded as 17% in the assay with PFTAIRE2; 0% with PFTK1; 0% in the assay with PHKG1; 0% with PHKG2; 0% in the assay with PIK3C2B; 10% in the assay with PIK3C2G. The “%Inh” value in the assay on PIK3CA and with PIK3CB was 0% in each case.

In the case of `COc1ccc(Nc2nccc(N3CCC(NC(=O)Nc4ccc5c(c4)OCO5)C3)n2)cc1` (centres unmarked) [GSK1379745], the “%Inh” value in the assay on PAK1 came to 0%; with PAK2, 6%; in the assay on PAK3, 0%; in the assay on PAK4, 0%; in the assay on PAK6, 0%; with PAK7 it was 0%. Also, the “%Inh” value with PCTK1 was determined as 6%; in the assay with PCTK2, 17%; with PCTK3, 32%; in the assay with PDGFRA it was 0%; in the assay on PDGFRB it was 24%; in the assay on PDPK1 it was 27%. For the same compound, the “%Inh” value with PFTAIRE2 is reported as 11%; in the assay with PFTK1, 7%; in the assay on PHKG1, 0%; with PHKG2 it was 9%; in the assay on PIK3C2B, 9%; with PIK3C2G, 0%. The “%Inh” value in the assay on PIK3CA and in the assay with PIK3CB was 0% in each case.

Regarding `Cc1ccc(O)cc1Nc1cc(C(F)(F)F)nc2ccc(-c3ccncc3)cc12` [GW630823], the “%Inh” value in the assay with PAK1 was determined as 21%; in the assay on PAK2, 10%; with PAK3, 0%; in the assay with PAK4, 21%; in the assay with PAK6, 20%; in the assay with PAK7 it was 7%. For the same compound, the “%Inh” value in the assay with PCTK1 is given as 0%; in the assay with PCTK2, 2%; in the assay on PCTK3 it was 0%; with PDGFRA, 0%; in the assay with PDGFRB it was 10%; in the assay with PDPK1, 0%. In addition, the “%Inh” value was 34% with PFTAIRE2; 5% in the assay with PFTK1; 14% with PHKG1; 5% in the assay with PHKG2; 0% in the assay on PIK3C2B; 15% in the assay with PIK3C2G. Besides, the results for the “%Inh” value with PIK3CA and in the assay with PIK3CB were 1% and 0%, respectively.

`COc1ccc(Nc2nccc(N3CCC(NC(=O)c4cccc(NC(C)=O)c4)C3)n2)cc1` (centres unmarked) [GSK1379732]: the “%Inh” value in the assay on PAK1 was 0%; in the assay with PAK2, 0%; with PAK3, 0%; with PAK4 it was 0%; in the assay on PAK6 it was 0%; in the assay on PAK7, 6%. Further, the “%Inh” value in the assay on PCTK1 is on record as 0%; with PCTK2 it was 10%; in the assay with PCTK3, 1%; in the assay with PDGFRA, 0%; in the assay on PDGFRB, 20%; in the assay on PDPK1, 10%. The “%Inh” value with PFTAIRE2 was 17%; with PFTK1, 36%; in the assay with PHKG1, 0%; in the assay with PHKG2, 1%; with PIK3C2B it was 0%; with PIK3C2G, 0%. Also, the “%Inh” value is reported as 0% in the assay on PIK3CA and 9% in the assay on PIK3CB.

For `CS(=O)(=O)CCNCc1nc(-c2ccc3ncnc(Nc4ccc(OCc5cccc(F)c5)c(Cl)c4)c3c2)cs1.Cl` [GW583340], the “%Inh” value was found to be 19% in the assay on PAK1; 9% in the assay with PAK2; 0% with PAK3; 0% with PAK4; 0% with PAK6; 7% in the assay on PAK7. Moreover, the “%Inh” value in the assay on PCTK1 is 3%; with PCTK2, 16%; in the assay with PCTK3, 10%; in the assay with PDGFRA it was 0%; with PDGFRB it was 12%; with PDPK1, 0%. For the same compound, the “%Inh” value in the assay with PFTAIRE2 was determined as 12%; with PFTK1, 16%; in the assay on PHKG1, 0%; in the assay on PHKG2, 0%; in the assay with PIK3C2B it was 37%; with PIK3C2G it was 0%. Also, the “%Inh” value in the assay on PIK3CA and with PIK3CB was 0% each time.

For `O=C(c1ccc(-c2cc(-c3c[nH]nc3-c3ccccn3)ccn2)cc1)N1CCCC1` [GW792479], the “%Inh” value with PAK1 worked out at 8%; with PAK2, 0%; with PAK3 it was 0%; in the assay on PAK4, 16%; in the assay with PAK6, 9%; in the assay on PAK7, 0%. The “%Inh” value in the assay on PCTK1 was 0%; in the assay with PCTK2, 0%; in the assay with PCTK3, 3%; with PDGFRA it was 0%; in the assay on PDGFRB, 4%; with PDPK1 it was 0%. The “%Inh” value with PFTAIRE2 is 6%; with PFTK1, 0%; in the assay with PHKG1 it was 0%; with PHKG2 it was 19%; in the assay with PIK3C2B, 0%; in the assay on PIK3C2G, 5%. Also, the “%Inh” value in the assay with PIK3CA and with PIK3CB was 0% in each case.

With `FC(F)(F)c1ccc(-c2nn3ncccc3c2-c2ccnc(Nc3cccc(C(F)(F)F)c3)n2)cc1` [GW828205], the “%Inh” value with PAK1 is recorded as 37%; in the assay on PAK2 it was 30%; with PAK3 it was 0%; with PAK4, 7%; in the assay with PAK6, 20%; in the assay with PAK7 it was 0%. Moreover, the “%Inh” value was found to be 0% in the assay with PCTK1; 0% in the assay on PCTK2; 0% in the assay on PCTK3; 0% in the assay with PDGFRA; 9% with PDGFRB; 0% in the assay with PDPK1. Further, the “%Inh” value in the assay on PFTAIRE2 was found to be 0%; with PFTK1, 48%; with PHKG1, 9%; with PHKG2, 0%; in the assay on PIK3C2B it was 0%; with PIK3C2G, 0%. Also, the “%Inh” value in the assay on PIK3CA and in the assay with PIK3CB was 0% each time.
